What all share (assay type): functional
Assay [1] deals with Plasmodium falciparum. Put plainly: GSK_TCMDC: Inhibition of Plasmodium falciparum 3D7 in whole red blood cells, using parasite LDH activity as an index of growth. Test compounds present at 2uM.
The subject of assay [2] is Plasmodium falciparum. The experiment in a line: GSK_TCMDC: Inhibition of Plasmodium falciparum Dd2 in whole red blood cells, using parasite LDH activity as an index of growth. Test compounds present at 2uM.
The subject of the next assay is HepG2. Put plainly: GSK_TCMDC: Percent inhibition of human HepG2 cell line. Test compounds present at 10uM.

Here are results for 30 compounds from ChEMBL document CHEMBL1157539, “Thousands of chemical starting points for antimalarial lead identification” (Nature, 2010).

By Inhibition is commonly meant the change of the read-out against control, counted positive when it falls.

`O=C(C=Cc1ccc(Cl)c(Cl)c1)NCCCCCN1CCCC(CCCNS(=O)(=O)c2cccc(C(F)(F)F)c2)C1` (stereo not given): the Inhibition in the assay on Plasmodium falciparum [1] was 94%; in the assay on Plasmodium falciparum [2], 33%; with HepG2 it was 81%.
`Cn1nc(-c2ccccc2F)c2cc(C(=O)Nc3cccnc3)sc21`: the Inhibition with Plasmodium falciparum [1] is 92%; in the assay with Plasmodium falciparum [2] it was 82%; in the assay on HepG2, 5%.
For `COc1ccc(Cl)cc1-c1nc(C(=O)NCCN2CCCCC2)c(C)s1.O=C(O)C(F)(F)F`, the Inhibition in the assay with Plasmodium falciparum [1] was 97%; in the assay with Plasmodium falciparum [2], 10%; in the assay on HepG2, 16%.
On to `Cc1cccc(-c2ccc(NC(=O)C3CCN(Cc4cccc(O)c4)CC3)cc2)c1`, for which the Inhibition with Plasmodium falciparum [1] is on record as 92%; in the assay on Plasmodium falciparum [2], 64%; with HepG2 it was 21%.
For `Cc1csc(-c2ncc(OC[C@@H](N)Cc3ccccc3)cc2-c2ccc3[nH]nc(C)c3c2)c1.O=C(O)C(F)(F)F`, the values for the Inhibition with Plasmodium falciparum [1], in the assay on Plasmodium falciparum [2] and in the assay with HepG2 were 98%, 35% and 48%, respectively.
Turning to `COc1ccc(C=C2SC(=N)N(c3ccccc3OC)C2=O)cc1`, the Inhibition turned out to be 97% with Plasmodium falciparum [1], 95% in the assay with Plasmodium falciparum [2] and 47% with HepG2.
Take `Cn1cncc1C(=O)NC1CCN(c2ccnc(Nc3ccc(F)cc3)n2)C1` (stereo not given): the values for the Inhibition in the assay on Plasmodium falciparum [1], with Plasmodium falciparum [2] and in the assay on HepG2 were 97%, 83% and 2%, respectively.
In the same order, the values of `CCCOC(=O)C1=C(C)NC2=C(C(=O)CC(c3ccc(OC)c(OC)c3)C2)C1c1cccc(O)c1` (stereo not given) are 100%, 99% and 0%.
In the same order, the values of `CC(C)C1=C[C@H]2C[C@]3(C4OCCO4)[C@@H]4CC[C@@H](C)[C@H]4C[C@@]2(C(=O)OCC2COCO2)[C@]13C(=O)OC(c1ccccc1)c1ccccc1` (stereo not given in full) are 92%, 96% and 2%.
In the same order, the values of `CC[C@H](C)CNC(=O)c1ccnc(-c2ccc(CNC3Cc4ccccc4C3)cc2)c1.O=C(O)C(F)(F)F` are 100%, 87% and 18%.
For the compound `CC(C)C[C@@H](/C=N/N1CCNC1=O)NC(=O)[C@H](CC(C)C)NC(=O)c1ccc(OCCN2CCOCC2)cc1`, the values for the Inhibition in the assay on Plasmodium falciparum [1], with Plasmodium falciparum [2] and in the assay on HepG2 were 97%, 89% and 21%, respectively.
Turning to `O=C(Nc1cccc(CN2CCN(C(=O)c3cccc(F)c3)CC2)c1)c1cccs1.O=C(O)C(F)(F)F`, the Inhibition with Plasmodium falciparum [1] is given as 95%; in the assay on Plasmodium falciparum [2], 95%; in the assay with HepG2 it was 17%.
For `CN1CCC(Oc2ccc(NC(=O)c3ccc4c(=O)n(Cc5ccccc5)cnc4c3)cc2Cl)CC1`, the results for the Inhibition with Plasmodium falciparum [1], with Plasmodium falciparum [2] and with HepG2 were 95%, 20% and 23%, respectively.
`Cc1ccccc1CNc1noc(-c2c(-c3ccccc3)noc2C)n1`: the Inhibition in the assay on Plasmodium falciparum [1] is on record as 94%; in the assay with Plasmodium falciparum [2], 70%; with HepG2, 0%.
`CCc1c(CCNCCCCCCNCCc2ccc(OC)cc2)ccc(OC)c1OC.Cl`: the Inhibition came out at 98% with Plasmodium falciparum [1], 0% with Plasmodium falciparum [2] and 16% with HepG2.
On to `N#Cc1ccc(-c2ccc(C(=O)NCC3CCN(CCN4CCC(c5ccc6c(c5OCC(N)=O)CCCC6)CC4)CC3)cc2)cc1`, for which the Inhibition in the assay on Plasmodium falciparum [1] was determined as 99%; in the assay with Plasmodium falciparum [2], 99%; in the assay with HepG2, 56%.
On to `O=C(NC1CC1)c1cnc(N2CCN(Cc3ccc(Cl)cc3)CC2)c(Cl)c1.O=C(O)C(F)(F)F`, for which the Inhibition with Plasmodium falciparum [1] amounted to 93%; with Plasmodium falciparum [2], 91%; in the assay with HepG2, 39%.
Take `O=C(Nc1nc(-c2ccccn2)cc2ccccc12)c1cccc(Cl)c1`: the Inhibition in the assay with Plasmodium falciparum [1] was 96%; in the assay on Plasmodium falciparum [2], 72%; with HepG2, 59%.
Turning to `Cl.O=S(=O)(c1ccc(OCc2ccc(Cl)cc2)cc1)c1cc2c(cc1OCc1ccccc1)CCN(CC1CC1)CC2`, the figures for the Inhibition in the assay on Plasmodium falciparum [1], in the assay on Plasmodium falciparum [2] and in the assay on HepG2 were 82%, 0% and 19%, respectively.
Regarding `O=C(Nc1ccc(CCNCCCc2ccccc2)cc1)Nc1ccc(Cl)c(Cl)c1`, the Inhibition in the assay with Plasmodium falciparum [1] worked out at 100%; in the assay with Plasmodium falciparum [2], 99%; in the assay on HepG2 it was 33%.
In the case of `CC(C)c1ccc(CN2CCC(CNC(=O)c3cc(-c4cccc(C(F)(F)F)c4)cs3)C2)cc1.O=C(O)C(F)(F)F` (stereo not given), the Inhibition in the assay on Plasmodium falciparum [1] is 99%; in the assay on Plasmodium falciparum [2], 60%; with HepG2 it was 36%.
Taken in the same sequence, the figures for `Cc1cccc2nc(-c3cccc(-c4cccc(NC(=O)c5c[nH]cn5)c4)c3)[nH]c12` were 100%, 91% and 2%.
As to `CCN1CCC(N(Cc2ccc(-c3ccc(C(F)(F)F)cc3)cc2)C(=O)Cn2c(CCc3cccc(F)c3F)nc(=O)c3ccccc32)CC1.O=C(O)C(O)C(O)C(=O)O`, the figures for the Inhibition with Plasmodium falciparum [1], with Plasmodium falciparum [2] and in the assay with HepG2 were 95%, 95% and 99%, respectively.
Consider `Br.CC(CCON1C(N)=NC(N)=NC1(C)C)c1ccc(Cl)c(Cl)c1` (stereo not given), for which the Inhibition amounted to 98% in the assay with Plasmodium falciparum [1], 97% in the assay on Plasmodium falciparum [2] and 60% in the assay on HepG2.
Consider `CN1CCN(c2cccc(-c3nnc(-c4cccc(OCC(=O)NCc5ccc(C(F)(F)F)cc5)c4)o3)c2)CC1`, for which the figures for the Inhibition with Plasmodium falciparum [1], with Plasmodium falciparum [2] and in the assay with HepG2 were 98%, 86% and 10%, respectively.
For the compound `O=C(Nc1ccc(Cl)c(C(F)(F)F)c1)Nc1ccc(Cl)c(C(F)(F)F)c1`, the Inhibition came out at 94% in the assay with Plasmodium falciparum [1], 96% in the assay with Plasmodium falciparum [2] and 1% in the assay with HepG2.
For `CSc1ccc(CN2CCC(NC(=O)c3ccc(-c4cccc(Cl)c4)s3)CC2)cc1.O=C(O)C(F)(F)F`, the Inhibition with Plasmodium falciparum [1] came out at 86%; in the assay on Plasmodium falciparum [2], 19%; in the assay with HepG2, 75%.
`Br.c1ccc(-c2nc(Nc3ccncc3)sc2-c2ccccc2)cc1`: the Inhibition in the assay with Plasmodium falciparum [1] stood at 97%; with Plasmodium falciparum [2], 18%; with HepG2, 0%.
As for `COc1cc2nc(N(C)C)nc(Nc3ccc(OCc4ccccc4)cc3)c2cc1OC`, the Inhibition with Plasmodium falciparum [1] is reported as 100%; with Plasmodium falciparum [2] it was 100%; in the assay with HepG2 it was 91%.
On to `Cl.NC(=O)c1cccc(Nc2nccc(Nc3ccc(Oc4c(Cl)cccc4Cl)c(Cl)c3)n2)c1`, for which the Inhibition in the assay on Plasmodium falciparum [1] is 93%; in the assay on Plasmodium falciparum [2], 17%; in the assay with HepG2, 2%.
